Assay results published in PubChem BioAssay.

What follows are molecules tested on Noggin (protein binding on small-molecule microarray) (assay: Noggin binders on small-molecule microarray, primary screen, biochemical, 635/667 nm fluorescence (AID 1095;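 note: score merges 667 nm feature fluorescence with signal to noise over triplicate slides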)). Conditions: 635 nm fluorescence, higher = more signal.
COC(=O)[C@@]1(Cc2ccc(OC)cc2)[C@H]2c3cc(C(=O)N(C)C)n(Cc4cc(C)n(C)n4)c3C[C@H]2CN1C(=O)c1ccccc1 gave a composite z-score of 0.119.
Molecule O=C(NCc1ccccc1)[C@]1(Cc2ccccc2)N=C(c2ccc(OCCCO)cc2)O[C@@H]1c1ccccc1 has a composite z-score of -0.102.
[N-]=[N+]=NCc1ccccc1[C@H]1OC(c2ccc(OCCCO)cc2)=N[C@@]1(Cc1ccccc1N=[N+]=[N-])C(=O)N1CCCCC1 showed a composite z-score of 0.667.
Work on COCCOC(=O)N1C(=O)[C@@]2(c3ccccc31)[C@H](c1ccc(OCCO)cc1)N1[C@H](c3ccccc3)[C@H](c3ccccc3)OC(=O)[C@H]1[C@@H]2C(=O)NC[C@H](O)c1ccccc1 yielded a composite z-score of 1.19.
COc1ccc(C(=O)Nc2ccc3c(c2)[C@]2(O[C@@H](CCO)[C@H]([Si](C)(C)c4ccc(OC)cc4)[C@H]2C)C(=O)N3Cc2ccccc2)cc1 showed a composite z-score of 0.78.
In the case of CN(C)C(=O)[C@]1(Cc2ccccc2N=[N+]=[N-])N=C(c2ccc(OCCCO)cc2)O[C@@H]1c1ccccc1CN=[N+]=[N-], the composite z-score is reported as 0.821.
Work on COCCOC(=O)N1C(=O)[C@@]2(c3cc(C#Cc4ccc(OC)cc4)ccc31)[C@H](C(=O)N1CCc3cc(OC)c(OC)cc3C1)[C@H]1C(=O)O[C@H](c3ccccc3)[C@H](c3ccccc3)N1[C@@H]2c1ccc(O)cc1 yielded a composite z-score of 0.614.
With COc1ccc(C#Cc2ccc3c(c2)[C@]2(C(=O)N3)[C@H](C(N)=O)[C@H]3C(=O)O[C@H](c4ccccc4)[C@H](c4ccccc4)N3[C@@H]2c2ccc(O)cc2)cc1 the composite z-score was 0.176.
COc1ccc([Si](C)(C)[C@@H]2[C@@H](CCO)O[C@]3(C(=O)N(Cc4ccccc4)c4ccc(N5C(=O)COc6ccccc65)cc43)[C@H]2C)cc1 showed a composite z-score of 1.09.
In the case of CC(C)(C)OC(=O)CC[C@@]1(C(=O)N2CCCCC2)N=C(c2ccc(OCCCO)cc2)O[C@@H]1c1ccccc1CN=[N+]=[N-], the composite z-score is reported as 0.39.
CC(C)C(CO)N1C(=O)[C@@H]2[C@H]3C(=O)OCC=C[C@H]3OC23C=CCN(CCN2CCOCC2)C(=O)[C@@H]13 (stereo partly specified) gave a composite z-score of 0.521.
CN1C(=O)C2C=CC(C(O)c3cccc4ccccc34)N(NC(=O)OC(C)(C)C)C2C1=O (stereo unspecified) gave a composite z-score of -0.773.
COCCOC(=O)N1C(=O)[C@@]2(c3cc(C#Cc4ccc(OC)cc4)ccc31)[C@H](C(=O)N1CCc3cc(OC)c(OC)cc3C1)[C@H]1C(=O)O[C@H](c3ccccc3)[C@H](c3ccccc3)N1[C@@H]2c1ccc(OCCO)cc1 showed a composite z-score of 1.22.
In the case of CCOC(=O)C1=CC[C@@H](c2ccccc2)N(S(=O)(=O)c2ccc(C)cc2)[C@H]1C=C(C)C, the composite z-score is reported as 0.793.
Molecule C[N+](C)(C)CCCC[C@@H]1NC(=O)[C@H]2C[C@@H](C(=O)NCCCCCCN)[C@@H](c3cccc(OCCO)c3)N2C1=O has a composite z-score of 1.15.
Molecule COC(=O)C(CC#Cc1ccc2c(c1)[C@]1(C(=O)N2)[C@H](c2ccc(O)cc2)N2[C@H](c3ccccc3)[C@H](c3ccccc3)OC(=O)[C@H]2[C@@H]1C(N)=O)C(=O)OC has a composite z-score of -2.58.
Molecule CCOc1cc(C(O)C2C=CC3C(=O)NC(=O)C3N2Nc2ccccn2)ccc1O (stereo unspecified) has a composite z-score of 0.195.
For C[N+](C)(C)CCCCCCNC(=O)[C@@H]1C[C@@H]2C(=O)NCC(=O)N2[C@@H]1c1cccc(OCCO)c1, the composite z-score was 1.49.
Molecule O=C1c2ccccc2C(=O)C2CC([C@H]3Oc4ccccc4S(=O)(=O)N4CCC[C@@H]34)=CCC12 (stereo partly specified) has a composite z-score of 0.162.
CCCc1cc2c(n1Cc1ccc(OC)cc1)C(C)C1CN(C(=O)c3ccccc3)C(C)(C(=O)OC)C21 (stereo unspecified) gave a composite z-score of -0.758.
Molecule CC(=O)NCCCC[C@@H]1NC(=O)[C@@H]2C[C@H](C(=O)NCCCC[N+](C)(C)C)[C@H](c3cccc(OCCO)c3)N2C1=O has a composite z-score of 1.94.
[N-]=[N+]=Nc1ccccc1[C@@H]1OC(c2ccc(OCCCO)cc2)=N[C@]1(CCS(=O)(=O)c1ccccc1)C(=O)NCc1ccccc1 showed a composite z-score of 0.326.
CN(C)CCCC[C@@H]1NC(=O)[C@H]2C[C@@H](C(=O)NCCCCCCNC(=O)CS)[C@@H](c3ccc(O)cc3)N2C1=O showed a composite z-score of 1.58.
Molecule COC(=O)[C@@]1(Cc2ccc(OC)cc2)[C@H]2c3cc(C(=O)N4CCCC4)n(Cc4ccc(C)o4)c3C[C@H]2CN1C(=O)c1ccccc1 has a composite z-score of 0.355.
Molecule O=C1N(Cc2ccccc2)c2ccccc2[C@H]2OC(c3ccc(OCCCO)cc3)=N[C@@]12CCS(=O)(=O)c1ccccc1 has a composite z-score of 1.75.
With COCCCNC(=O)[C@]1(Cc2ccccc2)N=C(c2ccc(OCCCO)cc2)O[C@@H]1c1ccccc1N=[N+]=[N-] the composite z-score was 1.67.
